Screening data as filed in PubChem.
This is a sample that favours compounds with a hit; in the whole collection about 5.1% have one here.
MPTP block: inhibitors of mitochondrial permeability transition pore; isolated mouse mitochondria, Ca2+ swelling absorbance, 30 min; inhibition, % at 10 µM; actives 1.4% (n = 360,000);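 active = inhibition of 50% or more, scaled per plate between neutral and stimulator controls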;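 also: 0% = DMSO wells given calcium and 100% = 1 mM EGTA wells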
GRIN3A LBD mod: NR3A (human) ligand-binding domain modulation | NR3A LBD differential scanning fluorimetry, Tm shift; 0% = protein alone, 100% = glycine-bound protein | Tm shift relative to glycine control, % at 25 µM | actives 2.5% (n = 340,000);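 active = melting temperature shift of at least 10% of the positive control shift, at one fixed dose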
ANO1 block: blocks the mouse calcium-activated chloride channel TMEM16A; actives 1.2% (n = 310,000); Q8BHY3; HEK293 TMEM16A/YFP iodide influx fluorescence, ionomycin; normalized B-score (activity score, 25-100; higher = stronger inhibition) at 10 µM;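 active = ratio plate-corrected score three or more library SD toward inhibition, starting fluorescence score within five deviations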;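 also: score derived from kinetic fluorescence span divided by baseline fluorescence per well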
ANO1 activ: mouse TMEM16A channel activation, primary screen; B-score at 10 µM; actives 0.3% (n = 340,000); AID 623877; HEK293 TMEM16A/YFP-H148Q/I152L, iodide quench fluorescence; active compounds read low;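 active = fluorescence-ratio B-score plate-corrected deviation score at least 3 library SD below zero, with starting fluorescence score within 5 deviations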;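 also: channel opened by trigger with iodide after compound preincubation; score built on the fluorescence ratio of max minus min over baseline; more negative score means more quench and so TMEM16A activation or potentiation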
CRFBP-R2 agonist: agonists of human CRF-binding protein/CRF-R2 receptor complex; activation, % at 13.2 µM; AID 588473; actives 0.46% (n = 350,000); HEK293 CRF-R2/CRF-BP, calcium dye fluorescence (FLIPR); percent of saturating CRF peptide response;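 active = activation of at least 50%, plus an integration ratio under a set limit after plate pattern correction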;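 also: plate controls were neutral control wells without compound for no effect and CRF at EC100 for full effect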
CRFR2-BP antag: CRF-BP/CRF-R2 complex antagonism; HEK293 CRF-R2/CRF-BP, CRF-induced calcium fluorescence; inhibition, % at 11.8 µM; actives 0.59% (n = 350,000);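 active = inhibition of the ligand-induced calcium signal above about 50% at the single tested concentration, limit read from the data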
Numbers without * were called inactive; i = inactive; . = no result shown.

SMILES | MPTP block | GRIN3A LBD mod | ANO1 block | ANO1 activ | CRFBP-R2 agonist | CRFR2-BP antag
O=C(NCc1ccccc1)C(c1ccc(C(F)(F)F)cc1)n1c(=O)c(-c2ccco2)nc2ccccc21 (stereo not drawn) | -1 | . | . | . | . | .
COc1cc(C=C(c2nc3ccccc3s2)c2nc3ccccc3s2)ccc1O | 4 | 0 | i | -6.7* | 0 | 6
O=C(COC(=O)c1ccc(O)cc1)Nc1cccc(S(=O)(=O)NC2=NCCC2)c1 | 0 | 1 | . | -31* | 0 | -3
Cc1ccc(NCC2(N=Cc3ccccc3)OC(CO)C(O)C2O)cc1 (stereo not drawn) | -1 | 0 | . | i | 2 | -4
O=C(N/N=C/c1c[nH]c2ccccc12)c1ccccc1Cl | 1 | -1 | i | i | 2 | 0
CC(C)[C@H](NC(=O)[C@@H]1Cc2ccccc2CN1C(=O)OC(C)(C)C)C(=O)NCC1CCCO1 (stereo partly drawn) | 0 | -3 | i | i | 1 | 21
Cc1snc(SCc2cccc(Cl)c2)c1C#N | -1 | 20* | i | i | 0 | 11
CCOc1ccc(NC(=O)Nc2cccs2)cc1 | 14 | 19* | i | i | 2 | 2
COc1cc(OC)cc(C(=O)NCC2CCCN(C(=O)c3csc(C)n3)C2)c1 (stereo not drawn) | 0 | 2 | i | i | -2 | 8
COc1ccc(CCN(C)C(=O)COc2cccc(-n3cnnn3)c2)cc1OC | 0 | 1 | . | i | 3 | -10
Cc1occc1C(=O)N/N=C/c1c(O)ccc2ccccc12 | 38 | 32* | i | i | 1 | 8
O=C(O)c1cc(N/N=C/c2c(O)ccc3ccccc23)ccc1Cl | 0 | 8 | i | i | -2 | -2
CNc1nc(NCc2ccc(C)cc2C)c2sccc2n1 | 3 | . | . | . | . | .
CCCc1ccc(C(=O)CN2C(=O)C(=O)N(C3CCCC3)C2=O)cc1 | -2 | 2 | . | i | 0 | -4
O=C(CNc1ccccc1)N/N=C/c1ccc([N+](=O)[O-])o1 | 2 | 2 | i | i | -1 | 85*
N/C(=N\OC(=O)COc1ccc([N+](=O)[O-])cc1)c1ccncc1 | -2 | -1 | i | i | -1 | -6
CCOc1ccc(S(=O)(=O)N2CCOCC2)c2ccccc12 | 0 | -2 | i | i | 0 | 2
C[n+]1ccc(/C=C/c2ccccc2O)c2ccccc21 | 0 | -1 | i | i | -2 | 5
COC(=O)c1ccc(COC(=O)c2[nH]c(C)c(C(C)=O)c2C)o1 | 40 | 0 | 100* | i | 0 | -2
Cc1ccc(O)c(-c2cc(-c3cccc(F)c3)n[nH]2)c1 | 46 | 12* | i | i | -1 | 3
Fc1ccc(C2=CC(c3ccco3)n3ncnc3N2)cc1 (stereo not drawn) | 2 | -2 | i | i | 65* | -7
O=C(COc1ccc(Cl)cc1)Nc1cc(NC(=O)COc2ccc(Cl)cc2)cc(C(=O)O)c1 | 1 | 12* | i | i | -1 | 8
CC(C)c1nc(SCC(=O)Nc2cccc3ccccc23)n[nH]1 | 0 | 1 | . | i | -3 | 0
CCc1ccc(NC(=O)Nc2cccs2)cc1 | -5 | 9 | i | i | 1 | -3
O=C(CCC(=O)N1CCN(Cc2ccc(F)cc2)CC1)Nc1nnc(C2CCCCC2)s1 | 1 | -1 | i | i | 1 | -18
SMILES | MPTP block | GRIN3A LBD mod | ANO1 block | ANO1 activ | CRFBP-R2 agonist | CRFR2-BP antag
O=C(N/N=C\c1c(O)ccc2ccccc12)c1ccc(O)cc1 | 4 | 41* | i | i | 4 | -3
Cc1c2cc[n+](CCN3CCCCC3)cc2c(C)c2c1[nH]c1ccc(O)cc12 | 2 | 1 | . | i | 1 | -7
O=S(=O)(Nc1nc2ccccc2nc1Nc1ccc2c(c1)OCO2)c1ccccc1 | 41 | 8 | i | i | 1 | 5
O=C(C1=C(O)C(=O)N(c2nccs2)C1c1ccccc1)c1cc2ccccc2o1 (stereo not drawn) | 4 | -12 | i | i | 168* | -100
Cc1noc(C)c1COc1ccc(C(=O)OCc2nnc(-c3ccc(Cl)cc3)o2)cc1 | 0 | 0 | i | -5* | 1 | -17
C#CCOCCOCCOCCNc1nc(N2CCN(C(=O)CCCCCCCCCCNC(=O)Cn3cc(CCCCCN)nn3)CC2)nc(N2CCN(C(=O)CCCCCCCCCCNC(=O)Cn3cc(C[C@@H](C)O)nn3)CC2)n1 | -6 | 30* | i | i | 31 | -23
COCC1CCN(C(=O)c2cc(COc3ccc(-n4cncn4)cc3)on2)CC1 | 2 | -3 | i | i | -1 | 4
Cc1ccc(OCc2cc(C(=O)N3CCC(C(O)C(C)C)CC3)no2)cc1C (stereo not drawn) | 0 | -1 | i | i | -1 | 11
COc1ccc2cc(C(=O)C3CCCN(C(=O)c4cnccn4)C3)ccc2c1 (stereo not drawn) | 4 | -7 | i | i | 1 | 1
Cc1cc(C)cc(Nc2nc(-c3ccc(S(=O)(=O)N4CCCC4)cc3)cs2)c1 | 9 | 4 | i | i | -1 | -4
Cc1ccccc1-c1cc2nc(NCc3ccccc3)n(C)c(=O)c2s1 | 0 | . | . | . | . | .
COc1ccc(OCC(O)Cn2c(Br)nc3c2c(=O)[nH]c(=O)n3C)cc1 (stereo not drawn) | -3 | -2 | i | -28* | 0 | 11
O=C(CN1CCOCC1)Nc1nc(-c2ccc3c(c2)CCN3S(=O)(=O)c2ccccc2)cs1 | -2 | -1 | i | i | -1 | 32
CNc1nc(NC)nc(NNC(=O)c2ccccc2)n1 | 1 | 0 | . | i | -2 | 51*
CC(C)(C)c1ccc(C(=O)NC(=S)NNC(=O)COc2ccccc2)cc1 | 16 | -4 | 100* | -4.6* | 96* | -64
Fc1ccc2cc(-c3ccsc3)ncc2c1 | 0 | 35* | . | i | -1 | 4
COc1ccccc1C(=O)C1CCCN(C(=O)c2cnn(C(C)C)c2)C1 (stereo not drawn) | -1 | 1 | i | i | 0 | -10
N#CC1=C(N)OC2=C(CC/C2=C\c2ccccc2)C1c1ccccc1 (stereo not drawn) | 4 | -6 | i | i | 300* | -349
O=C(O)COc1ccccc1/C=N/NC(=O)/C(=C\c1ccc2c(c1)OCO2)NC(=O)c1ccccc1 | -1 | 191* | i | i | -2 | -13
CC(C)c1nc2c(c(=O)c3ccccc3n2C)c(=O)n1CCc1ccccc1 | 16 | 2 | i | i | 72* | 11
CCc1ccc(NC(=O)NNC(=O)c2cc3ccccc3cc2O)cc1 | 1 | 10* | i | i | 0 | 7
CSc1ccc(/C=C(/NC(=O)c2ccc(C)cc2)C(=O)Nc2cccc(F)c2)cc1 | 5 | -17 | i | i | 1 | 137*
Cc1ccccc1OCCC(=O)OCC(=O)N1CCN(S(=O)(=O)c2ccc(Cl)cc2)CC1 | -2 | 11* | i | i | 3 | -4
